Source: PubChem
Hits are enriched below; roughly 31% of the tested compounds scored in any of these assays.
CYP2C9 inhib: blocks human cytochrome P450 2C9 | CYP2C9 Supersomes, luciferin-H conversion, luminescence | inhibition, % at 5 µM | 96,000 tested, 20% active | P11712;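 active means blocking of liver enzyme CYP2C9 beyond about 50% at 5 µM, limit read from the data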
CYP2C9 activ: CYP2C9 (human) activation. activation factor at 5 µM. 96,000 tested, 1.4% active. recombinant CYP2C9, luciferin-H conversion, luminescence; stronger effect = higher value; factor 1 = untreated enzyme, 0 = blocked;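 active means activation factor of 2 or more for CYP2C9 at a 5 µM dose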;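 further: 0 = sulfaphenazole-blocked wells and 1 = vehicle-only wells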
PLAP activator: human PLAP activation. P05187. purified PLAP enzyme, luminescent substrate read-out; stronger effect = higher value. activation fold at 20 µM. 96,000 tested, 1.2% active; in the data active means activation fold above about 2
CYP2C19 inh: inhibitors of human CYP2C19; P33261; CYP2C19 Supersomes, luciferin-H EGE luminescence, 30 min; 96,000 tested, 21% active; inhibition, % at 5 µM;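 active means CYP2C19 inhibition above a set limit at 5 µM in the primary screen, cut at about 50% in these data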;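 further: plate controls were negative control wells for no effect and 2.5 mM tranylcypromine positive control for full effect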
Target sequence (P33261 whole entry, looked up): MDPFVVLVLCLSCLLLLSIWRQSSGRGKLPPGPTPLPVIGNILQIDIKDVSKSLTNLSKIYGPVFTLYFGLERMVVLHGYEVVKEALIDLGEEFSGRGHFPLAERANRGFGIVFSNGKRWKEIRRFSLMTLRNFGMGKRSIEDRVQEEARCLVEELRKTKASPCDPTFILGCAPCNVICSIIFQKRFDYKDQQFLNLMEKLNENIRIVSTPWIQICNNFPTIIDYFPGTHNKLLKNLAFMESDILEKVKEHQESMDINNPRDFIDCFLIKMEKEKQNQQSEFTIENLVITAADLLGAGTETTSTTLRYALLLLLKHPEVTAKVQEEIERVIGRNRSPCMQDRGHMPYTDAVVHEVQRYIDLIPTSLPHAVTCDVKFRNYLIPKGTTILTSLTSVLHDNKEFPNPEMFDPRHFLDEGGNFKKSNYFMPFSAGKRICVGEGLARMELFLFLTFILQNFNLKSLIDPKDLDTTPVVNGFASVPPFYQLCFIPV
CYP2C19 act: cytochrome P450 2C19 (human) activation; recombinant CYP2C19, luciferin-H EGE luminescence; stronger effect = higher value; 0 = fully inhibited enzyme, 1 = untreated enzyme; 96,000 tested, under 10 active; P33261; activation factor at 5 µM; AID 1025;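 active means activation factor of at least 2 at 5 µM in the primary screen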;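 further: 0 = wells with 2.5 mM tranylcypromine and 1 = vehicle-only wells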
* marks the source's active call; other numbers are inactive results; . = no result shown.

SMILES | CYP2C9 inhib | CYP2C9 activ | PLAP activator | CYP2C19 inh | CYP2C19 act
Cc1ccc(S(=O)(=O)N2CCCCC2)cc1C(=O)Nc1ncn[nH]1 | -97 | 2* | 1.1 | -2 | 1
N#Cc1ccc(NC(=O)C2CC(c3ccc(F)cc3)=NO2)cc1 (stereo not given) | 9 | 0.9 | 1 | 8 | 0.9
CCOC(=O)NC(=O)CSc1nc2ccc(OCC)cc2[nH]1 | 9 | 0.9 | 1.6 | 15 | 0.9
O=C(CN1CCN(S(=O)(=O)c2ccc(F)cc2)CC1)Nc1ccc2c(c1)OCCO2 | 2 | 1 | 1.1 | 6 | 0.9
NCCc1nnc(SCC(N)=O)o1 | -4 | 1 | 0.9 | -5 | 1
Cc1cc(N2CCN(C(=O)c3ccco3)CC2)n2nc(-c3cccc(Cl)c3)cc2n1 | 39 | 0.6 | 1.6 | 22 | 0.8
CCCSc1nc(N)c(C#N)c(-c2ccc(C)cc2)c1C#N | 13 | 0.9 | 0.9 | 0 | 1
CCOc1cc(C2Nc3ccccc3C(=O)N2c2ccccc2)ccc1O (stereo not given) | 96* | 0 | 0.9 | 62* | 0.4
O=C(NCCc1ccccc1)c1ccc2c(c1)N(Cc1ccccc1)C(=O)CS2=O (stereo not given) | 86* | 0.1 | 1.2 | 48 | 0.5
Cc1c(C(=O)NCc2cccnc2)oc2ccccc12 | 20 | 0.8 | 1 | 64* | 0.4
Cc1cc(C)c(S(C)(=O)=O)c(Sc2ccc(Cl)cc2)n1 | 65* | 0.3 | 1 | 45 | 0.5
Cc1cc(-n2nc(C)cc2C)nc(NS(=O)(=O)c2ccccc2)n1 | 9 | 0.9 | 1.3 | -2 | 1
Cc1nc2ccccc2c2oc(C(=O)Nc3ccc4c(c3)OCCO4)cc12 | 4 | 1 | 0.9 | -2 | 1
Cc1cc(=O)oc2cc(OCC(O)CN3CCc4ccccc4C3)ccc12 (stereo not given) | 100* | 0 | 1.5 | 65* | 0.4
COC(=O)c1ccc(N2CCN(c3ccccc3)CC2)c(NC(=O)C2CC2)c1 | 41 | 0.6 | 1 | 38 | 0.6
O=c1cc(-c2ccc3c(c2)OCO3)oc2ccccc12 | 24 | 0.8 | 0.9 | 0 | 1
Cc1ccc(S(=O)(=O)Nc2ccc3oc(=O)sc3c2)c(C)c1 | 64* | 0.4 | 1.1 | 67* | 0.3
COC(=O)CN(Cc1ccco1)S(=O)(=O)c1ccccc1 | 46 | 0.5 | 1.4 | 45 | 0.6
COc1ccc(CCNC(=O)c2cc(-c3ccccc3O)n[nH]2)cc1OC | 50 | 0.5 | . | 50 | 0.5
O=C(Nc1ccc2c(c1)OCO2)Oc1ccccc1 | 2 | 1 | 0.8 | 62* | 0.4
Cc1cc(C#N)c(C)n1-c1cc(C(F)(F)F)ccc1N1CCOCC1 | 26 | 0.7 | 0.9 | 99* | 0
COc1ccccc1-c1nnc(SCC(=O)OC(C)C)o1 | -34 | 1.3 | 1 | 59* | 0.4
Cc1cc2ncn(C(=O)c3c(-c4ccccc4)noc3C)c2cc1C | 58* | 0.4 | 0.9 | 40 | 0.6
CCCCn1c(=O)cc(N2CCOCC2)[nH]c1=O | -30 | 1.3 | 1 | -21 | 1.2
CC(=O)Oc1c(Cl)cc(Cl)cc1/C=C/c1ccc2ccccc2n1 | 3 | 1 | 1 | 7 | 0.9
SMILES | CYP2C9 inhib | CYP2C9 activ | PLAP activator | CYP2C19 inh | CYP2C19 act
c1coc(-c2nnc(SCc3cn4ccccc4n3)o2)c1 | -2 | 1 | 0.9 | 46 | 0.5
O=C(CCn1c(=O)oc2ccccc21)N1CCN(c2ccccc2F)CC1 | 27 | 0.7 | 1.4 | 73* | 0.3
CCc1cc(C(=O)Nc2ccccc2)cs1 | 48 | 0.5 | 1 | 76* | 0.2
O=S(=O)(Nc1ccc(N2CCOCC2)cc1)c1ccc2ccccc2c1 | 46 | 0.5 | 1.3 | 92* | 0.1
CC1CCN(C(c2cccs2)c2nnnn2Cc2ccccc2)CC1 (stereo not given) | 36 | 0.6 | 0.7 | 88* | 0.1
O=C(Cc1ccc(F)cc1)Nc1ccc(F)c([N+](=O)[O-])c1 | 28 | 0.7 | 0.9 | 56* | 0.4
Cc1ccc(C(=O)CCC2CCCC2=O)cc1 (stereo not given) | 0 | 1 | 1.2 | 18 | 0.8
O=C(Cn1cc(C(=O)c2cccs2)c2ccccc21)NC1CCCCC1 | 72* | 0.3 | 0.7 | 55* | 0.5
CC(=O)Nc1ccc(NCC(O)COc2ccccc2)cc1 (stereo not given) | 34 | 0.7 | 0.9 | 56* | 0.4
COc1cc(NS(=O)(=O)c2ccc(NC(C)=O)cc2)ncn1 | 3 | 1 | 0.8 | 8 | 0.9
N#CN=C1CCCCCN1CC(N)=O | -2 | 1 | 0.8 | 2 | 1
Cc1cc(C)cc(Oc2nn[nH]n2)c1 | 3 | 1 | 0.9 | -3 | 1
CC(=O)c1cccc(NC2c3ccccc3C(=O)N2Cc2ccc3c(c2)OCO3)c1 (stereo not given) | 61* | 0.4 | 1 | 38 | 0.6
CCCCNC(=O)NC1C(NC(=O)NCCCC)N(C)C(=O)N1C (stereo not given) | 1 | 1 | 0.8 | -8 | 1.1
N#CCCCSC1=C(C#N)C(c2ccccc2Cl)CC(=O)N1 (stereo not given) | 35 | 0.7 | 1 | 88* | 0.1
CCOC(=O)CSc1nc2ccc(N3CCOCC3)cc2c(=O)n1Cc1ccccc1 | 83* | 0.2 | 1.5 | 76* | 0.2
Cc1ccccc1-n1c(SCc2c(C)noc2C)nnc1-c1ccncc1 | 51* | 0.5 | 1.4 | 78* | 0.2
CCOc1ccc(C(=O)Nn2cnnc2)cc1 | 76* | 0.2 | 1 | 74* | 0.3
CCOc1ccc(Nc2nc3c(c(=O)[nH]2)CCCC3)cc1 | -8 | 1.1 | 1 | -11 | 1.1
C=CCOc1ccc2c(c1)C(=NO)c1cc(OCC=C)ccc1-2 | 82* | 0.2 | 0.6 | 33 | 0.7
N#Cc1c(N2CCCC2)nc(N)c2c(N)nc(N3CCCC3)cc12 | 61* | 0.4 | 1.1 | 40 | 0.6
Cc1cc(C)c2nc3s/c(=C/c4ccc5c(c4)n(C)c(=O)n5C)c(=O)n3c2c1 | -15 | 1.1 | 1.2 | -14 | 1.1
CNc1nc(C)c(C(=O)c2ccc(Cl)cc2)s1 | 61* | 0.4 | 0.9 | 66* | 0.3
Cc1c(C(=O)NN2CCN(C)CC2)cccc1[N+](=O)[O-] | . | . | 0.8 | . | .
COc1cccc(C2CC(=O)N3CN(c4ccccc4F)CSC3=C2C#N)c1 (stereo not given) | 84* | 0.2 | 0.9 | 68* | 0.3
Cn1cc(-c2nnnn2-c2ccc(Cl)cc2)c(C(F)(F)F)n1 | 40 | 0.6 | 1.1 | 100* | 0
